We go through ten compounds from PubChem BioAssay AID2284366 (EPA ToxCast).

Results filed as inconclusive are left out. Activity calls are given as the source filed them. How the source made its calls: active means hit-call score of the fitted dose curve at least 0.9, where 1 is the maximum; inconclusive means response in the unintended direction; inactive means score below 0.9.

In this assay the test system is zebrafish Peroxisome Proliferator-activated Receptor gamma (PPARg), gene 557037. The assay can be described thus: ATG_zfPPARg_EcoTox2: Attagene TRANS-FACTORIAL EcoTox-2 HepG2 Assay for zebrafish Peroxisome Proliferator-activated Receptor gamma (PPARg). The protocol:
ATG_EcoTox2 is a cell-based, multiplexed assay created by modifying the existing Attagene TRANS-FACTORIAL system to include a panel of nuclear receptors from some or all the following species: human (Homo sapiens), african clawed frog (Xenopus laevis), rainbow trout (Oncorhynchus mykiss), japanese medaka (Oryzias latipes), and zebrafish (Danio rerio). The ECOTOX2-FACTORIAL format uses HepG2, a human liver cell line, with measurements taken at 24 hours after chemical dosing in a 24-well plate. ATG_zfPPARg_EcoTox2 is one of 29 assay components calculated in the ATG_EcoTox2 assay. It is designed to make measurements of mRNA induction, a form of inducible reporter, as detected with fluorescence intensity signals by Reverse transcription polymerase chain reaction (RT-PCR) and Capillary electrophoresis technology.The assay endpoint ATG_zfPPARg_EcoTox2 was analyzed in the positive analysis fitting direction relative to DMSO as the negative control and baseline of activity. Using a type of inducible reporter, measures of mRNA for gain-of-signal activity can be used to understand the reporter gene at the transcription factor-level as they relate to the gene PPARg. Furthermore, this assay endpoint can be referred to as a primary readout, because this assay has produced multiple assay endpoints where this one serves a reporter gene function. To generalize the intended target to other relatable targets, this assay endpoint is annotated to the nuclear receptor intended target family, where the subfamily is non-steroidal.
Human liver HepG2 cells are transiently transfected with multiple reporter transcription units (MRTUs) in 6-well plates using FuGene 6 reagent (Roche; 3 ml FuGene/1 mg DNA). The MRTU constructs are regulated by a cis-regulating element (promoter). Each RTU expresses a GAL4-UAS that regulates the transcription of a nearby target reporter gene sequence. A major difference between the CIS and TRANS system is that in CIS activities of endogenous TFs are measured, whereas the TRANS assay evaluates changes in activities of exogenous, chimeric NR-Gal4 proteins. […] At the end of 24 hour incubation, total RNA was isolated using TriZol reagent (Invitrogen). The isolated RNA is then reverse-transcribed using oligo(dT) primer and Mo-MLV reverse transcriptase (Invitrogen) with DNAse I (Ambion) treatment for 30 min. The one-tenth of the produced cDNA was amplified by PCR using Taq DNA polymerase (Invitrogen) and two reporter sequence-specific primers. The PCR products were fluorescently labeled by primer extension with 6-arboxyfluorescein (6-FAM) 5'-labeled reporter sequence-specific primer (2 min at 95 C, 20 s at 68 C and 10 min at 72 C) and these products were digested with 5U of HpaI (New England Biolabs) for 2h at 37 C. The fragments were purified using Qiaquick PCR columns (Qiagen), analyzed on an ABI 3130xL genetic analyzer (Applied Biosystems) with peak positions identified by using a set of X-rhodamine (ROX)-labeled MapMarker1000 molecular weight standards (BioVentures). The raw capillary electrophoresis data was processed using Attagraph software (Attagene).
Turning to `C=C(c1ccc(C(=O)O)cc1)c1cc2c(cc1C)C(C)(C)CCC2(C)C`, the AC50 (commonly the concentration giving half of the maximal activity seen) was 2.23 µM (active).

On to `Cc1c(C)c2c(c(C)c1O)CCC(C)(COc1ccc(CC3SC(=O)NC3=O)cc1)O2` (stereo not given), for which the compound was called inactive.

On to `CN(CCOc1ccc(CC2SC(=O)NC2=O)cc1)c1ccccn1` (stereo not given), for which the call was inactive.

Turning to `C[C@@H]1C[C@H]2[C@@H]3CCC4=CC(=O)C=C[C@]4(C)[C@@]3(F)[C@@H](O)C[C@]2(C)[C@@]1(O)C(=O)COP(=O)(O)O`, the result was inactive.

As for `C[C@]12C=CC(=O)C=C1CC[C@@H]1[C@@H]2C(=O)C[C@@]2(C)[C@H]1CC[C@]2(O)C(=O)CO`, the compound was called inactive.

On to `CC(C)OC(=O)C(C)(C)Oc1ccc(C(=O)c2ccc(Cl)cc2)cc1`, for which the result was inactive.

As to `CC(C)(Oc1ccc(Cl)cc1)C(=O)O`, the result was inactive.

For `Cc1cccc(Nc2cc(Cl)nc(SCC(=O)O)n2)c1C`, the compound was classed as inactive.

Turning to `Cc1ccc(C)c(OCCCC(C)(C)C(=O)O)c1`, the compound was classed as inactive.

Consider `Cc1nc(-c2ccc(C(F)(F)F)cc2)sc1C(=O)NCc1ccc(OC(C)(C)C(=O)O)cc1`, for which the AC50 was 21.3 µM (active).
